In the supplement of paper PMC11732987, “Enantioselective OTUD7B fragment discovery through chemoproteomics screening and high-throughput optimisation” (Communications Chemistry, 2025):

What was measured:
Test in all cases: log2 ratio of Biotin-Ahx-Ub-VS probe labelling (fragment/DMSO); higher = less target engagement (more negative = stronger competition), active = hit call of the paper (q ≤ 0.05, log2 ratio ≤ -1)
Settings in all cases: compound concentration: 200 uM; treatment time: 3 h
[1] = compound: CC(C)CN(C1CC1)C(=O)CCl
Procedure, shortened: (§1)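 Average log2 ratios of fragment over vehicle were obtained by unpaired t-test from global-median-normalised Spectronaut label-free quantities. Proteins with ≥2 unique peptides were included. HEK293T lysate (495 µg per sample) was treated in triplicate with fragment at 200 µM or vehicle for 3 h, then with Biotin-Ahx-Ub-VS at 0.5 µM final for 1 h, and labelled DUBs were NeutrAvidin-enriched and run by diaPASEF LC-MS/MS.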

[2] = compound: CC(NC(=O)CCl)c1cccs1
Procedure, shortened: as §1

[3] = compound: CC1CCCCC1NC(=O)CCl
Procedure, shortened: as §1

[4] = compound: CC1CCCCN1C(=O)CCl
Procedure, shortened: as §1

[5] = compound: CC1CN(CC(C)O1)C(=O)CCl
Procedure, shortened: as §1

[6] = compound: CN(C1CCCCC1)C(=O)CCl
Procedure, shortened: as §1

[7] = compound: Cc1cc(NC(=O)CCl)no1
Procedure, shortened: as §1

[8] = compound: Cc1cccc(NC(=O)CCl)c1
Procedure, shortened: as §1

[9] = compound: Cc1nc(NC(=O)CCl)sc1C
Procedure, shortened: as §1

[10] = compound: Cc1nnc(NC(=O)CCl)s1
Procedure, shortened: as §1

[11] = compound: Cl.Cc1ncsc1CNC(=O)CCl
Procedure, shortened: as §1

[12] = compound: ClCC(=O)N1CCCCCCC1
Procedure, shortened: as §1

[13] = compound: ClCC(=O)NC1(CCCC1)C#N
Procedure, shortened: as §1

[14] = compound: ClCC(=O)NCC1CCC1
Procedure, shortened: as §1

[15] = compound: ClCC(=O)NCC1CCCO1
Procedure, shortened: as §1

[16] = compound: ClCC(=O)NCc1ccco1
Procedure, shortened: as §1

[17] = compound: ClCC(=O)Nc1cccc(Cl)c1
Procedure, shortened: as §1

Sequence of UniProt Q53GS9 (Q53GS9 whole entry): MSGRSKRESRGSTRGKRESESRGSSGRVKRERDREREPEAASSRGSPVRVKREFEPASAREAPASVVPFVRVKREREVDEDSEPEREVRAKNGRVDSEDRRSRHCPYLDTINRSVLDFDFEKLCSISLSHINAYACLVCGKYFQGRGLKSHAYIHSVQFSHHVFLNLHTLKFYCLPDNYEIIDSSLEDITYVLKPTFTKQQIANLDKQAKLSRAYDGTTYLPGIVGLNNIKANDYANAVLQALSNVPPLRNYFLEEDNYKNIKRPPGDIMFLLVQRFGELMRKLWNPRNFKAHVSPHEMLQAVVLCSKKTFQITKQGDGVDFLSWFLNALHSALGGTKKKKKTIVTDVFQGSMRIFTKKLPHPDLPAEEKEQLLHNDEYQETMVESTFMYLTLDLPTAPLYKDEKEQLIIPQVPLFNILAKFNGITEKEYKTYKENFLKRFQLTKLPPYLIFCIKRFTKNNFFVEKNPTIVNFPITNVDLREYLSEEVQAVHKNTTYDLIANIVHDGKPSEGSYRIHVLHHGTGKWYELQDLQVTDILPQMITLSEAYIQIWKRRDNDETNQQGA
Sequence of UniProt Q9P2H5 (Q9P2H5 whole entry): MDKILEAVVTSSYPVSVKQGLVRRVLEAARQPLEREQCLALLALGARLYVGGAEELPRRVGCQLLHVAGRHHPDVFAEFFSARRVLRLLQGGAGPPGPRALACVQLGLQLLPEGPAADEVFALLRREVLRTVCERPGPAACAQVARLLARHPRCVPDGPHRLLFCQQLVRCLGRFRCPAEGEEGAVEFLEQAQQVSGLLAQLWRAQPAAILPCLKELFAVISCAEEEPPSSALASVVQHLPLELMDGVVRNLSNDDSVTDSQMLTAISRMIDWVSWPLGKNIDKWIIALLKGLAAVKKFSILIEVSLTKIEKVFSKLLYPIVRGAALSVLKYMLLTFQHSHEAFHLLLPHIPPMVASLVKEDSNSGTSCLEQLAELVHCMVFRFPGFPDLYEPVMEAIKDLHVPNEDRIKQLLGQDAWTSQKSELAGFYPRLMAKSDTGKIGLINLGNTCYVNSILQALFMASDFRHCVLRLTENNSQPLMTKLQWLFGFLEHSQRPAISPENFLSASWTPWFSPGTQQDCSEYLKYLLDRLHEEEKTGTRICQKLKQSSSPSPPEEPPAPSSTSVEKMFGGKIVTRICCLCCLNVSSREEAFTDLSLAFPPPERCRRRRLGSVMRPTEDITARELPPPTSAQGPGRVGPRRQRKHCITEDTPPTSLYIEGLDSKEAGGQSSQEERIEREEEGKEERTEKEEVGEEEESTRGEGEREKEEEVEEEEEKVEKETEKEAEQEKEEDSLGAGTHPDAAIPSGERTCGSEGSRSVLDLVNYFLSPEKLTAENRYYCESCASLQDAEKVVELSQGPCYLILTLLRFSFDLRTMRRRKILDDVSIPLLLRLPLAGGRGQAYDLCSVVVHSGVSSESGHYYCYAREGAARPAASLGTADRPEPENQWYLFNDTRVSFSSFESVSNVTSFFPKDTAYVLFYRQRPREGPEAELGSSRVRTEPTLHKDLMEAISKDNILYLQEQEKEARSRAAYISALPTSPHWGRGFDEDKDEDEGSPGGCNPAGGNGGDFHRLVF
Sequence of UniProt O00487 (O00487 whole entry): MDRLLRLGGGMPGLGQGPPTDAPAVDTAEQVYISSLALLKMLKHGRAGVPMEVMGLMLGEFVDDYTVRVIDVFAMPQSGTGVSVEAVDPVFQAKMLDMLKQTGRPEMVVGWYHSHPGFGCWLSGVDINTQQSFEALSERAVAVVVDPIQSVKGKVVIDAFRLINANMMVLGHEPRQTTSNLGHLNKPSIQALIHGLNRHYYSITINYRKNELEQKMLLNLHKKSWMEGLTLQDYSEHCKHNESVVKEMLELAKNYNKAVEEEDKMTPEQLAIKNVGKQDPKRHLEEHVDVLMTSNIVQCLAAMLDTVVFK
Sequence of UniProt P51665 (P51665 whole entry): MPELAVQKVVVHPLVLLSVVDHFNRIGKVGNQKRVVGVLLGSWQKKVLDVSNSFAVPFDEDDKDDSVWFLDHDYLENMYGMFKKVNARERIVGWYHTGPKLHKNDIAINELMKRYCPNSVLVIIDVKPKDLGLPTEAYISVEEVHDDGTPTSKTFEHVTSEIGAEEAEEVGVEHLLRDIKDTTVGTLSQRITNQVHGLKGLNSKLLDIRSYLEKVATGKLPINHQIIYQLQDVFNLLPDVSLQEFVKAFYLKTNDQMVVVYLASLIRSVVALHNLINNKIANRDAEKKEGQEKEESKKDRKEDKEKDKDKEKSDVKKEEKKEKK
Sequence of UniProt Q9NUU6 (Q9NUU6 whole entry): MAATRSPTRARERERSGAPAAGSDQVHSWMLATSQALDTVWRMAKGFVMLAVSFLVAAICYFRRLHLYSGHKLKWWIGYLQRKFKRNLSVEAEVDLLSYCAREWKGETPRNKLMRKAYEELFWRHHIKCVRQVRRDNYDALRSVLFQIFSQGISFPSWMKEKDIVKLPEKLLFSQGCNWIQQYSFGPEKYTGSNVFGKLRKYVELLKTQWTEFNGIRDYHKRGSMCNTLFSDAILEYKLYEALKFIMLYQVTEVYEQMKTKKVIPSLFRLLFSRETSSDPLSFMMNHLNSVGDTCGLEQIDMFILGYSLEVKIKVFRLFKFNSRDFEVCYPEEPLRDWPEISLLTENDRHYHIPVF
Sequence of UniProt Q9UGI0 (Q9UGI0 whole entry): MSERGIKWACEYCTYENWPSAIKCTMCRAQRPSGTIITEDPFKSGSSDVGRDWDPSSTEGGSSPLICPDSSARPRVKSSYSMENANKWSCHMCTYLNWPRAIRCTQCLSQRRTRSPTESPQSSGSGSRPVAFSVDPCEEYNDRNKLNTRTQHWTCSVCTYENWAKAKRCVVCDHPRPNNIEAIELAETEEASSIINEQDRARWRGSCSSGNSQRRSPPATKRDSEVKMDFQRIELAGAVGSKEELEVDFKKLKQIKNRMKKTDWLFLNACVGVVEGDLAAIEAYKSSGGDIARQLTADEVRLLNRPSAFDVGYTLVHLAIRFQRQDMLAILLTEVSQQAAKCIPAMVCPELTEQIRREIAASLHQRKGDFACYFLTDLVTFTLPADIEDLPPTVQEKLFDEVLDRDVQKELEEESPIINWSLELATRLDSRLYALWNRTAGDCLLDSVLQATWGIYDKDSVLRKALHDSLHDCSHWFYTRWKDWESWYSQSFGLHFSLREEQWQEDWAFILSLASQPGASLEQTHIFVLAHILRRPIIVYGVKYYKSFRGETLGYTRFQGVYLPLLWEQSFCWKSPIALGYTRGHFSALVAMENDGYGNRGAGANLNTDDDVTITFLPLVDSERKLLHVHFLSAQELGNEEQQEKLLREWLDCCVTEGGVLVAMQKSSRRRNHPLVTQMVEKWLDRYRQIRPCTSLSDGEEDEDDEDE
Sequence of UniProt Q96RU2 (Q96RU2 whole entry): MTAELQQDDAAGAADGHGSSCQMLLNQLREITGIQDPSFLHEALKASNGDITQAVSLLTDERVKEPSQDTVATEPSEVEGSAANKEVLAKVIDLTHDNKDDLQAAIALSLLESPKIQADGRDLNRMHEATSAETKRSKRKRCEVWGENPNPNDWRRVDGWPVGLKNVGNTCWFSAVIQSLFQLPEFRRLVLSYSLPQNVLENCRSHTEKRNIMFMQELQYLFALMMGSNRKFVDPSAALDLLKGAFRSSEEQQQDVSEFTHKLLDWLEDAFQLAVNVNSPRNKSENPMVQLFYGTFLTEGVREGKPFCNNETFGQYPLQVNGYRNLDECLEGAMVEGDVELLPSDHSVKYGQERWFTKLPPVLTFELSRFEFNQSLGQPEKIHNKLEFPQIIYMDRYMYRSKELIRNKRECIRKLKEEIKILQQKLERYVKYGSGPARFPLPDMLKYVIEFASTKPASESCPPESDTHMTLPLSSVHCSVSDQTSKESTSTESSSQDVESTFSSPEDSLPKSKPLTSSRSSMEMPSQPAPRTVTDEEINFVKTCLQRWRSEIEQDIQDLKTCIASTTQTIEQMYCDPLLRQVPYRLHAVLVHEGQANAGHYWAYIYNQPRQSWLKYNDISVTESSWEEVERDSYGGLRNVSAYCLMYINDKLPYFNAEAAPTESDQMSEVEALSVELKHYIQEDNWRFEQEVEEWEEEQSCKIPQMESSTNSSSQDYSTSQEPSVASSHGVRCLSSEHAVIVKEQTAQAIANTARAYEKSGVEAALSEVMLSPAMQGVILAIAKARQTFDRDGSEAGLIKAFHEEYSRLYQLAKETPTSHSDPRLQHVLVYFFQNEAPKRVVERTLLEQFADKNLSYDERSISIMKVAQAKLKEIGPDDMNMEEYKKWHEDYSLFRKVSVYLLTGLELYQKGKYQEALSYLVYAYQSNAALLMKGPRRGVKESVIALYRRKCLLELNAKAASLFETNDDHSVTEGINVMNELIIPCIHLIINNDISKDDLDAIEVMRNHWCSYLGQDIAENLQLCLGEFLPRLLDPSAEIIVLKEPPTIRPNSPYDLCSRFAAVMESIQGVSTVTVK
Sequence of UniProt O15372 (O15372 whole entry): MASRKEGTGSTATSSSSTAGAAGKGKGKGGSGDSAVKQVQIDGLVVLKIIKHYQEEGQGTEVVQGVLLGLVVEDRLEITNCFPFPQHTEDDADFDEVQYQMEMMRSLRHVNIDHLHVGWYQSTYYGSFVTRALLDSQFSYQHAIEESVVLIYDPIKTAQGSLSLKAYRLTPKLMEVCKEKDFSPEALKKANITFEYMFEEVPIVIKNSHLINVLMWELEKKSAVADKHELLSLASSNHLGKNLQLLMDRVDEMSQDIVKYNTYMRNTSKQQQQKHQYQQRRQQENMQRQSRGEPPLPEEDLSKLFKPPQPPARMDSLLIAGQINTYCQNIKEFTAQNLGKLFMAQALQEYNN

Target | log2 ratio of Biotin-Ahx-Ub-VS probe labelling [1] | log2 ratio of Biotin-Ahx-Ub-VS probe labelling [2] | log2 ratio of Biotin-Ahx-Ub-VS probe labelling [3] | log2 ratio of Biotin-Ahx-Ub-VS probe labelling [4] | log2 ratio of Biotin-Ahx-Ub-VS probe labelling [5] | log2 ratio of Biotin-Ahx-Ub-VS probe labelling [6] | log2 ratio of Biotin-Ahx-Ub-VS probe labelling [7] | log2 ratio of Biotin-Ahx-Ub-VS probe labelling [8] | log2 ratio of Biotin-Ahx-Ub-VS probe labelling [9] | log2 ratio of Biotin-Ahx-Ub-VS probe labelling [10] | log2 ratio of Biotin-Ahx-Ub-VS probe labelling [11] | log2 ratio of Biotin-Ahx-Ub-VS probe labelling [12] | log2 ratio of Biotin-Ahx-Ub-VS probe labelling [13] | log2 ratio of Biotin-Ahx-Ub-VS probe labelling [14] | log2 ratio of Biotin-Ahx-Ub-VS probe labelling [15] | log2 ratio of Biotin-Ahx-Ub-VS probe labelling [16] | log2 ratio of Biotin-Ahx-Ub-VS probe labelling [17]
FAM105A (UniProt Q9NUU6) | 0.277 (inactive) | 0.257 (inactive) | 0.116 (inactive) | 0.0605 (inactive) | 0.177 (inactive) | 0.232 (inactive) | -0.696 (inactive) | 0.176 (inactive) | 0.144 (inactive) | 0.133 (inactive) | -0.00706 (inactive) | -0.0484 (inactive) | 0.105 (inactive) | 0.185 (inactive) | -0.0373 (inactive) | 0.0935 (inactive) | 0.0436 (inactive)
EIF3H (UniProt O15372) | -0.185 (inactive) | 0.239 (inactive) | -0.385 (inactive) | -0.0794 (inactive) | -0.144 (inactive) | 0.0605 (inactive) | 0.0219 (inactive) | 0.0847 (inactive) | 0.0871 (inactive) | 0.0591 (inactive) | 0.337 (inactive) | 0.342 (inactive) | -0.198 (inactive) | -0.00227 (inactive) | 0.038 (inactive) | 0.206 (inactive) | 0.176 (inactive)
UniProt O00487 | -0.123 (inactive) | -0.134 (inactive) | -0.0855 (inactive) | -0.115 (inactive) | -0.19 (inactive) | -0.0571 (inactive) | 0.0118 (inactive) | -0.116 (inactive) | -0.0519 (inactive) | -0.139 (inactive) | 0.0936 (inactive) | -0.0818 (inactive) | -0.263 (inactive) | -0.192 (inactive) | -0.162 (inactive) | -0.0244 (inactive) | -0.0223 (inactive)
USP39 (UniProt Q53GS9) | -0.169 (inactive) | -0.144 (inactive) | -0.231 (inactive) | -0.11 (inactive) | -0.122 (inactive) | 0.248 (inactive) | -0.329 (inactive) | -0.224 (inactive) | 0.121 (inactive) | -0.07 (inactive) | 0.28 (inactive) | 0.0652 (inactive) | -0.079 (inactive) | -0.0869 (inactive) | -0.101 (inactive) | -0.0526 (inactive) | 0.19 (inactive)
USP47 (UniProt Q96K76) | -0.233 (inactive) | -0.0445 (inactive) | 0.00775 (inactive) | -0.363 (inactive) | 0.145 (inactive) | -0.299 (inactive) | -0.276 (inactive) | -0.708 (inactive) | -0.108 (inactive) | -0.366 (inactive) | 0.0602 (inactive) | -0.137 (inactive) | 0.0163 (inactive) | -0.243 (inactive) | -0.458 (inactive) | -0.679 (inactive) | -0.241 (inactive)
UniProt Q9UGI0 | 0.11 (inactive) | -0.241 (inactive) | -0.605 (inactive) | -1.13 (active) | -0.702 (inactive) | -0.423 (inactive) | -0.555 (inactive) | -0.519 (inactive) | -0.47 (inactive) | -0.661 (inactive) | -0.315 (inactive) | 0.214 (inactive) | -0.804 (inactive) | -0.704 (inactive) | 0.145 (inactive) | -0.705 (inactive) | -1.16 (active)
BAP1 (UniProt Q92560) | 0.0148 (inactive) | -2.33 (active) | -1.53 (active) | -0.422 (inactive) | -0.661 (inactive) | -0.252 (inactive) | -2.59 (active) | -1.83 (active) | -1.05 (active) | -1.34 (active) | -2.85 (active) | -0.0644 (inactive) | -3.06 (active) | -1.81 (active) | -0.549 (inactive) | -1.81 (active) | -2.97 (active)
USP24 (UniProt Q9UPU5) | -0.191 (inactive) | -0.0286 (inactive) | -0.426 (inactive) | -0.579 (inactive) | -0.301 (inactive) | -0.575 (inactive) | -0.201 (inactive) | -0.537 (inactive) | -0.319 (inactive) | -0.639 (inactive) | -0.322 (inactive) | -0.475 (inactive) | -0.116 (inactive) | 0.00205 (inactive) | 0.122 (inactive) | -0.238 (inactive) | -1.4 (active)
USP10 (UniProt Q14694) | -0.156 (inactive) | -0.0602 (inactive) | -0.0935 (inactive) | -0.0758 (inactive) | -0.166 (inactive) | -0.0336 (inactive) | -0.0298 (inactive) | -0.165 (inactive) | -0.0878 (inactive) | -0.256 (inactive) | -0.128 (inactive) | -0.22 (inactive) | 0.0316 (inactive) | -0.0499 (inactive) | -0.115 (inactive) | -0.0176 (inactive) | -0.249 (inactive)
UniProt Q9P2H5 | -0.166 (inactive) | -0.204 (inactive) | 0.0516 (inactive) | -0.0828 (inactive) | -0.259 (inactive) | -0.335 (inactive) | 0.0945 (inactive) | -0.217 (inactive) | -0.0782 (inactive) | -0.183 (inactive) | -0.0813 (inactive) | -0.0714 (inactive) | -0.237 (inactive) | -0.322 (inactive) | -0.138 (inactive) | -0.105 (inactive) | -0.631 (inactive)
USP28 (UniProt Q96RU2) | -0.207 (inactive) | -0.568 (inactive) | -0.669 (inactive) | -0.421 (inactive) | -0.575 (inactive) | -0.419 (inactive) | -0.987 (inactive) | -0.664 (inactive) | -0.857 (inactive) | -0.957 (inactive) | -0.256 (inactive) | -0.28 (inactive) | -0.611 (inactive) | -0.427 (inactive) | -0.11 (inactive) | -0.47 (inactive) | -1.44 (active)
PSMD7 (UniProt P51665) | -0.0028 (inactive) | -0.0716 (inactive) | 0.132 (inactive) | -0.25 (inactive) | -0.394 (inactive) | -0.133 (inactive) | -0.0871 (inactive) | -0.0249 (inactive) | 0.0653 (inactive) | -0.0837 (inactive) | -0.291 (inactive) | -0.184 (inactive) | -0.279 (inactive) | -0.286 (inactive) | 0.0364 (inactive) | -0.47 (inactive) | -0.124 (inactive)
